Results taken from PubChem BioAssay (NCATS).
Where “and” joins values, the source holds several entries; their conditions need not be identical. Equal values may be shown once. Results filed as inconclusive are left out. The source holds several records for some structures; these can differ, active in one and inactive in another. Calls of active or inactive are those of the source. The call rests on the fitted dose curve; in most records, active means well fitted inhibition curve with a large enough effect; inconclusive means small, poorly fitted or top-dose-only effect; inactive means no such curve, though single readings can be large or run the other way.

experiment: Primary qHTS for inhibitors of nuclear receptor binding SET domain protein 2 (NSD2) in an RCH-ACV wild type WT cells (2C) (AID 1645877); conditions: RCH-ACV (leukaemia line) NSD2 WT (2C) viability, CellTiter-Glo, 72 h; series mostly up to 44.9 µM; further: nearly all actives have a fitted effect of over 70% in size
Excerpt: Assay Provider: Jonathan D. Licht, MD
University of Florida College of Medicine, Gainesville, FL
Mutations in epigenetic regulators are common in relapsed pediatric acute lymphoblastic leukemia (ALL). Here, we uncovered the mechanism underlying the relapse of ALL driven by an activating mutation of the NSD2 histone methyltransferase (p.E1099K). […] Correction of this mutation restored glucocorticoid sensitivity. The transcriptional response to glucocorticoids was blocked in NSD2 mutant cells due to depressed glucocorticoid receptor (GR) levels and the failure of glucocorticoids to autoactivate GR expression. […] Pre-treatment of NSD2 p.E1099K cell lines and PDX samples with PRC2 inhibitors reversed glucocorticoid resistance in vitro and in vivo.
High-throughput drug screening of isogenic RCH-ACV cell lines was performed at the National Center for Advancing Translational Science (NCATS), National Institutes of Health as previously described (1). Briefly, isogenic RCH-ACV NSD2 p.E1099K mutant (9B) and WT cells (2C) were plated at 500 cells/well in a 1536-well plate with a 72-hour incubation with compounds prior to addition of CellTiter-Glo to assess cell viability. NCATS libraries screened include: NPC, MIPE 5.0, Kinase and NPACT. To determine compound activity in the qHTS assay, the concentration-response data for each sample was plotted and modeled by a four-parameter logistic fit yielding IC50 and efficacy (maximal response) values. The area under the curve (AUC) of the dose-response curve ensures both efficacy (magnitude of cell killing) and potency (concentration that elicits cell killing) are accounted for in the analysis of activity.
1. Tobie D Lee, Olivia W Lee, Kyle R Brimacombe, Lu Chen, Rajarshi Guha, Sabrina Lusvarghi, Bethilehem G Tebase, Carleen Klumpp-Thomas, Robert W Robey, Suresh V Ambudkar, Min Shen, Michael M Gottesman, Matthew D Hall. A High-Throughput Screen of a Library of Therapeutics Identifies Cytotoxic Substrates of P-glycoprotein. Mol Pharmacol. 2019, Nov;96(5):629-640.
On the % scale 0 is the no-effect control and ±100 the full control effect.

SMILES	Potency	activity change, negative = cell killing
CCOC(=O)c1cnn(-c2ccc(NC(=O)C(Cl)=C(Cl)Cl)cc2)c1C(F)(F)F	6.49 µM (active)	
C=C1C(=O)O[C@@H]2/C=C(/C)CC3C=C(C[C@H](OC(=O)/C(C)=C\C)[C@@H]12)C(=O)O3 (stereo not given in full)	3.58 µM (active)	
Cc1cc(Nc2cc(C)c(C#N)c(NC(C)CCCC(C)(C)O)n2)n[nH]1 (stereo not given)	1.16 µM (active)	
CC(C)c1ccc(NC(=O)C(c2ccccc2)N(C)C(=O)Cc2c[nH]c3ccccc23)cc1 (stereo not given)	20.5 µM (active)	
O=C1NC(=O)/C(=C\c2ccc3nccc(-c4ccncc4)c3c2)S1	0.366 µM (active)	
C=C1C(=O)O[C@@H]2[C@H]1[C@H](O)C[C@]1(C)[C@@H](O)CC=C(C)[C@@H]21	7.28 µM (active)	
O=C(NCCO)c1cc(C(=O)NCCO)cc(C(=O)NCCO)c1	inactive	
C[N+]1(C)[C@@H]2CC[C@H]1CC(OC(=O)C(O)c1ccccc1)C2 (stereo not given in full)	inactive	
CC1(C)CC[C@]2(C(=O)OC3OC(CO)C(O)C(O)C3O)CC[C@]3(C)C(=CCC4[C@@]5(C)CC[C@H](OC6OC(C(=O)O)C(O)C(O)C6O)C(CO)(CO)C5CC[C@]43C)[C@@H]2C1 (stereo not given in full)	0.435 µM (active)	
CCCC(NC(=O)/C(C#N)=C/c1cccc(Br)n1)c1ccccc1 (stereo not given)	3.26 µM (active)	
C[C@@H]1COCCN1c1cc(C2(S(C)(=N)=O)CC2)nc(-c2ccnc3[nH]ccc23)n1 (stereo not given in full)	662 nM (active) and 2.31 µM (active)	
Nc1[nH]nc2nc3ccccc3nc12	inactive	
CN[C@@H]1C[C@H]2O[C@@](C)([C@@H]1OC)n1c3ccccc3c3c4c(c5c6ccccc6n2c5c31)C(=O)N[C@H]4O	0.0303 µM (active)	
COc1ccc2nc3ccc(OC)cc3c(SCCCN)c2c1	inactive	
COc1ccc(-c2cc(C(O)C3CCCCN3)c3ccccc3n2)cc1 (stereo not given)	4.68 µM (active)	
CC(C)CN(CC(=O)N(CCCN1CCCC1=O)CC(N)=O)C(=O)CNCCc1ccccc1F	inactive	
O=C(CCCCCCC(=O)Nc1ccc(C2OC(CSc3nc(-c4ccccc4)c(-c4ccccc4)o3)CC(c3ccc(CO)cc3)O2)cc1)NO (stereo not given)	3.65 µM (active)	
CC(C)COc1ccc(CNC(=O)N(Cc2ccc(F)cc2)C2CCN(C)CC2)cc1	18.3 µM (active)	
CC(=O)C1=C(O)C2c3c[nH]c4cccc(c34)CC2C(C)(C)N(C)C1=O (stereo not given)	14.5 µM (active)	
C=C(C)C(=O)OC1[C@@H]2C(=C)C(=O)O[C@@H]2C[C@@H](C)[C@@H]2C=CC(=O)[C@@]12C (stereo not given in full)	10.1 µM (active)	

SMILES	Potency	activity change, negative = cell killing
Cc1c(C(=O)NCCCO)cnn1-c1nc(-c2cccc(C(F)(F)F)c2)cs1	25.8 µM (active)	
CC[C@H]1OC(=O)[C@H](C)[C@@H](O[C@H]2C[C@@](C)(OC)[C@@H](O)[C@H](C)O2)[C@H](C)[C@@H](O[C@@H]2O[C@H](C)C[C@H](N(C)C)[C@H]2O)[C@](C)(O)C[C@@H](C)/C(=N/OCOCCOC)[C@H](C)[C@@H](O)[C@]1(C)O	inactive	
O=c1sn(-c2cccc3ccccc23)c(=O)n1Cc1ccccc1	inactive and 7.42 µM (active)	
Cc1[nH]c(/C=C2\C(=O)Nc3ccc(F)cc32)c(C)c1C(=O)NC[C@H](O)CN1CCOCC1	6.49 µM (active) and 10.5 µM (active)	
O=C1Cc2c([nH]c3ccc([N+](=O)[O-])cc23)-c2ccccc2N1	0.632 µM (active)	
COc1cc(O)ccc1OCCNCC(O)COc1cccc2[nH]c3ccccc3c12 (stereo not given)	20.5 µM (active)	
CSc1nc(N)cc(Oc2ccc(-c3nc(Nc4cccc(C(F)(F)F)c4)n[nH]3)cc2)n1	1.3 µM (active)	
O=C1NC(=O)/C(=C/c2ccc3nccc(-c4ccncc4)c3c2)S1	920 nM (active) and 525 nM (active)	
O=C1O[C@H](C(O)CO)C(=O)C1=O (stereo not given in full)	inactive	
Cc1cn([C@H]2C[C@H](O)[C@@H](CO)O2)c(=O)nc1N	inactive	
C#Cc1cccc(Nc2ncnc3cc4c(cc23)OCCOCCOCCO4)c1	inactive	
O=[N+]([O-])c1ccc(-[n+]2nc(-c3ccccc3)nn2-c2ccc(I)cc2)cc1	inactive	
C#Cc1cccc(Nc2ncnc3cc(OC)c(OC)cc23)c1	20.6 µM (active)	
CC(C)(C)c1ccc(-c2nc3ccccc3[nH]2)cc1	6.32 µM (active)	
CCCCCCCCCCCCC/C=C/[C@@H](O)[C@H](CO)N(C)C		4.48% [at 4.96 µM] (inactive)
Cc1cc(CN)cc(C)c1NC(=O)c1ccc(-c2cc(Cl)ccc2Cl)o1	9.16 µM (active)	
CN1CCN(Cc2ccc(Nc3ncc(Cl)c(Nc4ccccc4S(=O)(=O)N(C)C)n3)cc2)CC1	0.0152 µM (active)	
O=C1c2ccccc2-c2c(NCCc3ccccc3)c(=O)[nH]c3cccc1c23	4.61 µM (active)	
CC1(CO)CCCC2(C)C1C(OC(=O)c1ccccc1)C=C1C(=O)OCC12O (stereo not given)	1.79 µM (active)	
Fc1ccc(C2CCNC[C@H]2COc2ccc3c(c2)OCO3)cc1 (stereo not given in full)	11.5 µM (active)	
